# Measurements reported in PubChem BioAssay AID463213 (Sanford-Burnham Center for Chemical Genomics, 2010).
# Screen size: about 7,400 compounds; about 4,100 (55%) were called active.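 Rule for the calls: active = inhibition of yeast growth at or above a set limit in either of two repeat tests at 20 µM; inactive = the rest.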 The set was probably picked from earlier hits. These entries were drawn from the full list.
# Assay: growth inhibitors of tim10-1 mutant yeast, confirmation, single concentration, luminescence, S. cerevisiae (AID 463213);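 note: tim10-1 mutant grown at permissive 25 °C to find synthetic lethal compounds; 0% = DMSO yeast wells and 100% = medium wells without yeast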
# Details: S. cerevisiae tim10-1 ts strain growth, BacTiter-Glo, 24 h; at 20 µM; stronger effect = higher value
row,SMILES,inhibition
1,Cc1nc2ccccc2cc1OCc1ccc(F)cc1,9.05% (inactive)
2,COc1ccc(-c2cc(C3CCN(c4ncccc4[N+](=O)[O-])CC3)[nH]n2)cc1,30.2% (inactive)
3,COc1ccc(/C(C)=N/NC(=O)c2ccc3nc[nH]c3c2)cc1,-11.2% (inactive)
4,COc1ccc(C(=O)COC(=O)c2ccc([N+](=O)[O-])s2)cc1OC,50.6% (active)
5,O=C1c2ccccc2S(=O)(=O)N1CC(O)Cn1c2ccccc2c2ccccc21 (stereo unspecified),51.1% (active)
6,CN(C(=O)CC(NC(=O)c1ccccc1)(c1ccccc1)c1ccccc1)c1ccccc1,31.1% (active)
7,CNC(C)C#Cc1ccc2sc3cc(OC)c(OC)cc3c(=O)c2c1 (stereo unspecified),31.8% (active)
8,CCCc1[nH]nc2c1C(c1ccc(Br)s1)C(C#N)=C(N)O2 (stereo unspecified),79.5% (active)
9,CCc1nc2ccc(C(=O)N3CCN(c4cccc(Cl)c4)CC3)cc2nc1CC,24.6% (inactive)
10,N/C(Cc1ccc([N+](=O)[O-])cc1)=N\OC(=O)COc1ccc2ccccc2c1,74.3% (active)
11,COc1ccc2c(c1)cc1n2CCN=C1NN,27.9% (inactive)
12,Brc1ccc(C2=CC(c3ccco3)n3ncnc3N2)cc1 (stereo unspecified),18.9% (inactive)
13,Cc1nnnn1/C(=C\c1ccccc1)C(=O)OCC(=O)N1CC2(C)CC1CC(C)(C)C2 (stereo unspecified),48.4% (active)
14,COc1cc(C(=O)Nc2nccs2)cc(OC)c1OC,29% (inactive)
15,Cc1ccc(NC(=O)CN2CCC3(O)CCCCC3C2c2ccc3c(c2)OCO3)c(C)c1 (stereo unspecified),37.5% (active)
16,Cc1nonc1C(=O)N/N=C/c1ccc(O)cc1,44.9% (active)
17,COc1cc(/C=C2/C(=O)ON=C2C)ccc1OCc1ccccc1F,26.9% (inactive)
18,COc1ccccc1-n1ccnc(SCC(=O)NC2CCCCC2)c1=O,11.8% (inactive)
19,CCc1ccc(C(=O)NC(=S)Nc2ccccc2N2CCOCC2)cc1,17.1% (inactive)
20,CCOc1ccccc1/C=c1\sc2nc(-c3ccco3)nn2c1=O,49.4% (active)
21,Cc1nc2sc(C(=O)c3ccccc3)c(N)c2c2c1CCCC2,37.9% (active)

row,SMILES,inhibition
1,COc1ccc(Nc2nc(N)nc(CSC(=S)N3CCC(C)CC3)n2)cc1,29.9% (inactive)
2,COC(=O)CCc1sc(Nc2ccc(Br)cc2)nc1-c1ccc(OC)cc1,19.9% (inactive)
3,COc1cccc(Cn2cnc3c([N+](=O)[O-])c(C)c(C)cc32)c1,25.6% (inactive)
4,CCOC(=O)c1ccccc1CN1C(=O)c2ccccc2S1(=O)=O,17.6% (inactive)
5,COc1ccc2c(c1)C(NS(=O)(=O)OCC(Cl)(Cl)Cl)CCC2 (stereo unspecified),27.9% (active)
6,COc1cc([N+](=O)[O-])ccc1NC(=O)COC(=O)CCOc1ccc(C)cc1,63.3% (active)
7,O=C(Oc1c(-c2ccco2)oc2ccccc2c1=O)c1cccnc1,42.6% (active)
8,CC(Nc1nc(C(F)(F)F)nc2ccccc12)c1cccs1 (stereo unspecified),30.1% (active)
9,COc1ccc2nc(Nc3nc4cc5c(cc4s3)OCCO5)sc2c1,1.5% (inactive)
10,Cc1cccc(NC(=O)c2ccc([N+](=O)[O-])o2)c1,50.1% (active)
11,CSc1ccc(S(=O)(=O)NC2CCCCC2)cc1,22.4% (inactive)
12,O=C(NC1CCCCC1)c1ccc(-c2ccc(Cl)cc2)o1,39% (active)
13,Cc1cccc(CN2CCC(CNC(=O)Nc3ccc(F)c(Cl)c3)CC2)c1,14.9% (inactive)
14,O=C(NNc1c2ccccc2nc2ccccc12)c1cc2ccccc2cc1O,40.6% (active)
15,CCOC(=O)Cc1csc(NC(=O)CSc2ccc(Br)cc2)n1,31.3% (active)
16,CCOc1ccc(C(c2c(C)[nH][nH]c2=O)c2c(C)[nH][nH]c2=O)cc1OCC,36.1% (active)
17,COc1ccc(C(=O)/C=C/c2ccc(-c3ccccc3)cc2)cc1CSCC(=O)O,22.9% (inactive)
18,CCOC(=O)Cc1csc(SCC(=O)NC(C)C23CC4CC(CC(C4)C2)C3)n1 (stereo unspecified),40.4% (active)
19,Cc1ccc(/C(N)=N/OC(=O)COc2ccc(Cl)c(C)c2)cc1,29.1% (inactive)
20,CC(C)c1cc(C(N)=O)c(NC(=O)c2cccc(COc3ccc(Br)cc3)c2)s1,26.9% (inactive)
21,Cc1[nH]n(C(N)=S)c(=O)c1N=Nc1ccc(Cl)cc1Cl,61.3% (active)

row,SMILES,inhibition
1,COc1ccccc1C1C(C#N)=C(N)Oc2c1c(-c1ccccc1)nn2-c1ccccc1 (stereo unspecified),21.8% (inactive)
2,COc1ccc(OC)c(-c2c(=O)n(OCc3ccccc3Br)c3ccccc3[n+]2[O-])c1,24.3% (inactive)
3,CCc1nn(CCCC(=O)Nc2ccc(C)cc2C)c(=O)c2cc3occc3n12,-8.95% (inactive)
4,C=CCNC(=S)N1CCN(CCN=Cc2c(C)[nH]n(-c3ccc([N+](=O)[O-])cc3)c2=O)CC1,27.4% (inactive)
5,COc1ccccc1CNC(=O)c1ccc(SC)cc1OC,20.9% (inactive)
6,O=C(c1ccc(CSc2ccccc2)cc1)N1CCCCCC1,26.4% (inactive)
7,Cc1ccc(C(C[N+](=O)[O-])c2c(C)cc3ccccn23)cc1 (stereo unspecified),30.6% (active)
8,S=C(NCCCc1ccccc1)Nc1ccc(Br)cc1,36.3% (active)
9,Cc1ccoc1C(=O)Nc1cccc(Oc2ccccc2)c1,43.2% (active)
10,O=c1c(Cl)c(NCc2ccc(F)cc2Cl)cnn1C12CC3CC(CC(C3)C1)C2,44.2% (active)
11,N/C(=N\OC(=O)CC1CCCCC1)c1ccccc1,47.9% (active)
12,O=C(C(=O)N1CCc2ccccc2C1)c1c[nH]c2ccccc12,12.1% (inactive)
13,CC1CCc2sc3nc(N4CCN(CCO)CC4)n4ncnc4c3c2C1 (stereo unspecified),27.2% (inactive)
14,CCOC(=O)c1ccc(N2C(=O)CC(N3CCC(C(=O)OCC)CC3)C2=O)cc1 (stereo unspecified),47.8% (active)
15,N/C(=N\OC(=O)Nc1ccc(Cl)c(Cl)c1)c1ncc(C(F)(F)F)cc1Cl,67.4% (active)
16,Cc1nn2c(c1-c1ccccc1)N=C(c1ccco1)CC2c1ccccc1 (stereo unspecified),28.9% (inactive)
17,O=c1c(-c2ccc3c(c2)OCCO3)c(C(F)(F)F)oc2cc(O)cc(O)c12,22.5% (inactive)
18,COc1ccc2nc(N3CCN(C(=O)c4ccc([N+](=O)[O-])o4)CC3)sc2c1,-0.8% (inactive)
19,O=C(Nc1nnc(SCc2c(Cl)cccc2Cl)s1)C1CCCO1 (stereo unspecified),37% (active)
